Screens from PubChem.
FAS-TE inh: FAS thioesterase (human) inhibition; P49327; recombinant FAS-TE, OMFH fluorogenic substrate, fluorescence endpoint; inhibition, % at 15 µM; 0.67% of 360,000 active;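 active = compounds whose normalised, plate-corrected inhibition of enzyme fluorescence in the single-dose primary screen is 50% or more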;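 note: 0% = DMSO with enzyme and 100% = substrate without enzyme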
aDG glyco up: increases alpha dystroglycan glycosylation; 0.22% of 360,000 active; activation, % at 10 µM; Pro5-aDG cells, alpha-DG glycosylation AlphaScreen (IIH6); 0% Pro5, 100% B10-LARGE cell signal;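 active = activation of at least 8% versus controls, or a plate z-score of at least 8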;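 note: Pro5 are CHO cells carrying HIG-tagged alpha-DG that lacks glycosylation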
CRFBP-R2 agonist: CRF-BP/CRF-R2 complex agonism | HEK293 CRF-R2/CRF-BP, calcium dye fluorescence (FLIPR); percent of saturating CRF peptide response | activation, % at 13.2 µM | 0.46% of 350,000 active | AID 588473;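 active = activation of at least 50%, plus an integration ratio under a set limit after plate pattern correction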;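 note: plate controls were neutral control wells without compound for no effect and CRF at EC100 for full effect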
Cardio protect: myocardial damage modulation in H9c2 cells. H9c2 cardiomyocytes, H2O2 injury protection, ATPLite, 2 h. protection from H2O2 cell death, % at 20 µM. 0.63% of 360,000 active;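 active = compounds giving at least 50% protection of heart cells from peroxide-induced death in the single-dose screen, raw or plate-pattern-corrected value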;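 note: 0% = DMSO wells with peroxide and 100% = DMSO wells without peroxide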
PfGluPho inh: PfG6PD (Plasmodium falciparum) enzyme inhibition. PfGluPho enzyme, NADPH resazurin-diaphorase fluorescence. inhibition, % at 20 µM. 0.78% of 350,000 active;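 active = inhibition reaching at least a set limit at 20 µM in the primary screen, cut at about 59% in these data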;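 note: 0% = DMSO wells with substrate and 100% = DMSO wells lacking glucose-6-phosphate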
CRFBP-R2 block: CRF-BP/CRF-R2 complex antagonism; AID 588475; HEK293 CRF-R2/CRF-BP, CRF-induced calcium fluorescence; inhibition, % at 11.8 µM; 0.59% of 350,000 active;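 active = inhibition of the ligand-induced calcium signal above about 50% at the single tested concentration, limit read from the data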
PfG6PD confirm: confirmation of Plasmodium falciparum G6PD inhibitors; shares compounds with PfGluPho inh; recombinant PfGluPho, NADPH-diaphorase-resazurin fluorescence; inhibition, % at 20 µM; 34% of 2,400 active;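 active = inhibition of at least 50% at 20 µM in any single replicate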;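 note: 0% = DMSO with substrate and 100% = DMSO lacking glucose-6-phosphate substrate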
Diaph ctr 10uM: inhibits diaphorase or oxidizes, flagging false PfG6PD hits | shares compounds with PfGluPho inh | AID 504862 | 39% of 820 active | inhibition, % at 20 µM | diaphorase-coupled resazurin reduction, fluorescence, NADPH 10 uM;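 active = average inhibition reaching 50% or more with the compound at 20 µM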;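 note: resorufin red fluorescence formed as diaphorase reduces resazurin using NADPH; 0% = DMSO with enzyme and 100% = DMSO without enzyme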
Diaphorase 30uM: counter-screen for P. falciparum G6PD inhibitors: diaphorase inhibitors, oxidizers; 29% of 820 active; inhibition, % at 20 µM; shares compounds with PfGluPho inh; Diaphorase/resazurin coupled assay, resorufin fluorescence, 30 uM NADPH;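 active = inhibition averaging 50% or more, tested at 20 µM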;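 note: 0% = DMSO with enzyme and 100% = DMSO wells lacking diaphorase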
FAS-TE conf: FAS thioesterase (human) inhibition, confirmation; shares compounds with FAS-TE inh; recombinant FAS-TE, OMFH fluorogenic substrate, fluorescence; inhibition, % at 15 µM; 45% of 2,300 active; AID 624325;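 active = compounds inhibiting the enzyme by at least 50% at 15 µM in any one of the replicates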;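 note: 0% = enzyme with DMSO only and 100% = wells lacking enzyme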
aDG conf: alpha-DG glycosylation activation, confirmation | 17% of 600 active | shares compounds with aDG glyco up | AID 651671 | activation, % at 10 µM (by protocol) | Pro5-aDG cells, IIH6 AlphaLISA; scaled to LARGE-overexpressing B10 cells as 100%;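 active = activation of at least 7% in one or more replicates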;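 note: cells exposed to compound for two days before detection; 0% = DMSO-treated Pro5 cells and 100% = DMSO-treated B10-LARGE cells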
* hit, by the source's call; / = not tested or not shown. Only some compounds are listed: those with a hit (about 3.2% of all), similar ones and a draw of the others.

SMILES	FAS-TE inh	aDG glyco up	CRFBP-R2 agonist	Cardio protect	PfGluPho inh	CRFBP-R2 block	PfG6PD confirm	FAS-TE conf	others
O=C(NNC(=O)c1ccccc1O)c1cccc(Br)c1	4	0	0	20	-39	-1	/	/
NC(=O)CC(NC(=O)c1ccc(Br)cc1)c1ccc(N2CCCCCC2)c([N+](=O)[O-])c1 (stereo unspecified)	8	0	0	-6	-7	-1	/	/
Cc1ccc(SC2=C(Sc3ccc(C)cc3)C(=O)c3ccccc3C2=O)cc1	70*	0	-1	-19	90*	-1	62*	13	Diaph ctr 10uM=20;Diaphorase 30uM=-1
O=C(Nc1cc(S(=O)(=O)N2CCOCC2)ccc1N1CCCC1)c1ccc2c(c1)S(=O)(=O)c1ccccc1C2=O	79*	-1	0	9	74*	-3	40	20
N#Cc1cc2ccc(N3CCOCC3)cc2cc1C#N	74*	6.8*	1	-16	63*	-7	29	62*	aDG conf=2
CCOC(=O)N=Nc1c2ccccc2c2nc3no[nH]c3nc12	87*	-1	0	-21	69*	-7	61*	43*	Diaph ctr 10uM=51*;Diaphorase 30uM=51*
O=C(COC(=O)/C=C/c1ccccc1)NCc1cccs1	-4	0	-1	-4	-5	2	/	/
Cc1nnc(Sc2cc(NCCO)c([N+](=O)[O-])c3nonc23)s1	65*	0	0	-34	86*	22	68*	64*	Diaph ctr 10uM=-1;Diaphorase 30uM=20
Cc1cc(S(=O)(=O)ON2C(=O)c3ccccc3C2=O)ccc1F	82*	0	2	3	65*	13	6	79*
O/N=C/c1cc(Br)ccc1OCc1ccc(F)cc1	-24	0	3	-22	17	4	/	/
CCCCn1c(N)c(N(CCOC)C(=O)COc2ccc(Cl)cc2)c(=O)[nH]c1=O	-6	0	1	4	-7	-27	/	/
CNc1ccc(Oc2nc([N+](=O)[O-])nn2C)cc1	0	0	-1	9	15	-5	/	/
Cc1cc(NC(=O)c2ccccc2F)nc2c1c(=O)oc1ccccc12	4	0	-1	-5	6	3	/	/
O=C(Nc1nnc(S(=O)(=O)N2CCOCC2)s1)c1ccc(F)cc1	-7	8.7*	-2	-1	86*	23	56*	/	Diaph ctr 10uM=30;Diaphorase 30uM=45;aDG conf=-1
O=C(NCc1ccccc1F)C1CCCN(S(=O)(=O)N2CCOCC2)C1 (stereo unspecified)	-1	0	0	13	-7	4	/	/
COc1ccc([N+](=O)[O-])cc1NS(=O)(=O)c1ccc(C)cc1	19	0	-3	6	-2	21	/	/
O=C(COC(=O)c1ccc(Cl)c(S(=O)(=O)N2CCCCC2)c1)NCC1CCCO1 (stereo unspecified)	-2	0	2	4	-27	15	/	/
Cc1nc2cc(C(F)(F)F)ccc2n1CCNc1nc(-c2ccc([N+](=O)[O-])c(Cl)c2)cs1	52*	0	0	-16	9	-4	/	30
O=C1c2ccccc2NC(c2ccc(-c3ccc(F)cc3)o2)N1O (stereo unspecified)	-3	1	-3	3	-29	-13	/	/
NC(=O)CC(NC(=O)c1ccccc1)c1ccc(NCCN2CCCCC2)c([N+](=O)[O-])c1 (stereo unspecified)	-13	0	-2	3	16	0	/	/
COc1ccc([N+](=O)[O-])cc1/C=N/NC(=O)/C(=C\c1cccs1)NC(=O)c1ccccc1	79*	0	-1	11	99*	-33	82*	66*	Diaph ctr 10uM=86*;Diaphorase 30uM=70*
Cc1cc2oc(=O)cc(CN3CCN(S(=O)(=O)/C=C/c4ccccc4)CC3)c2cc1C	54*	1	1	-5	-9	2	/	12
O=[N+]([O-])c1c(NCCCO)cc(Sc2nc3ccccc3s2)c2nonc12	77*	0	-2	-24	77*	40	54*	75*	Diaph ctr 10uM=-2;Diaphorase 30uM=-2
O=C1C(F)=CC(COC(c2ccccc2)(c2ccccc2)c2ccccc2)OC1n1cc(F)c(=O)[nH]c1=O (stereo unspecified)	70*	0	55*	-18	59*	-45	-3	52*
CCCc1cc(C(=O)Nc2cccc([N+](=O)[O-])c2)cs1	52*	0	0	-13	81*	-8	12	41*
SMILES	FAS-TE inh	aDG glyco up	CRFBP-R2 agonist	Cardio protect	PfGluPho inh	CRFBP-R2 block	PfG6PD confirm	FAS-TE conf	others
Cc1ccc2c(c1)c1ccc3c(c1n2C)C(=O)C=CC3=O	54*	0	-1	-16	66*	-25	46	10
Cc1cccc(C(=O)NC(=S)Nc2ccccc2C(=O)O)c1	2	0	-2	0	20	-10	/	/
CCC(=O)OCCNc1cc(Sc2nc3ccccc3s2)c2nonc2c1[N+](=O)[O-]	83*	0	9	-22	79*	5	64*	11	Diaph ctr 10uM=-5;Diaphorase 30uM=-6
O=C(c1ccc([N+](=O)[O-])o1)N1CCN(Cc2ccccc2)CC1	1	0	1	-2	-4	16	/	/
Cc1ccc(S(=O)(=O)CCC(=O)OCC(=O)Nc2ccc(N3CCOCC3)cc2)cc1	-4	0	0	1	2	0	/	/
O=C(NCc1cccs1)C(=O)NCC1OCCCN1S(=O)(=O)c1cc(F)ccc1F (stereo unspecified)	-2	0	-2	1	-1	5	/	/
O=C(CC1C[C@H](C(=O)N2CCOCC2)[C@@]2(CCC3CCCC3)c3[nH]c4ccccc4c3CCN2C1=O)NCCC1=CCCCC1 (stereo partly specified)	73*	3	0	-3	-1	-1	/	39*
CCCCN(C(C)=O)c1c(CC)nc2ccc(C(=O)NCCCN(C)C)cn12	-5	0	/	-3	/	/	/	/
CC(C)(C)C(=O)Nc1ccc(C(=O)NCc2cccnc2)cc1	-3	0	0	-5	-13	17	/	/
COc1ccc(CCN2C(=O)CSC2=Nc2ccc(C(C)C)cc2)cc1OC	44	2.9*	5	-14	47	4	-8	/	aDG conf=0
COc1cc(N)c2ncsc2c1	-9	9.7*	-2	-6	69*	19	72*	/	Diaph ctr 10uM=-11;Diaphorase 30uM=-11;aDG conf=1
